Measured values: PubChem BioAssay (NCI)
About 83,000 compounds went through this panel and 20% of them were active in at least one assay; those are over-represented in the sample as a whole.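 Testing used 96-well plates and a 48-hour single-concentration exposure. Example: -40 means 40% of the starting cells died.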 Active and inactive are the calls of the source. Rule for the calls: active = growth percent below 10; inactive = the rest.

These compounds were tested on MDA-MB-468 breast (assay: NCI-60 one-dose screen, 48 h (100 = growth as untreated, 0 = no growth, -100 = all killed)). Conditions: 10 µM unless noted.
In the case of c1ccc([P+](c2ccccc2)(c2ccccc2)c2ccc3c4ccc([P+](c5ccccc5)(c5ccccc5)c5ccccc5)c5cccc(c6cccc2c63)c54)cc1, the growth is reported as -10.9% (active).
In the case of C(CCCSC1=NCCN1)CCSC1=NCCN1, the growth is reported as 92% (inactive).
With NC(=O)NC(=O)c1ccc(Cl)cc1 the growth was 117% (inactive).
C=C1CC[C@@H]2[C@]3(C)COC(c4ccccc4)O[C@@H]3CC[C@@]2(C)[C@@H]1C/C=C1/C(=O)OC[C@H]1O (some centres undefined) was tested, and the growth was 91.4% (inactive).
Cc1ccccc1NC(=O)c1sc2nc(C)c(C(=O)/C=C/c3ccccc3)cc2c1N was tested, and the growth was 9.61% (active).
With COc1cc(Nc2ncccc2/C=C/C(=O)c2cc(OC)c(OC)c(OC)c2)cc(OC)c1OC the growth was -2.82% (active).
In the case of CCNC(=O)Oc1ccc(/C(=C(/C)c2ccc(Cl)cc2)c2ccc(OCCN(C)C)cc2)cc1, the growth is reported as 67% (inactive).
With COc1ccc(N2CCN(CC(=O)N3CCN(c4nnc(-c5ccc(Cl)cc5)c(-c5ccc(Cl)cc5)n4)CC3)CC2)cc1 the growth was 78.6% (inactive).
With Cc1cc(C)c2c(-c3nnc(N)s3)cc(=O)oc2c1 the growth was 104% (inactive).
In the case of CC(C)Cc1ccc(C(C)C(=O)NCc2c[nH]c3ccc(Cl)cc23)cc1 (centres undefined), the growth is reported as 80.7% (inactive).
For N#Cc1ccc(NC2c3ccccc3CC2O)cc1 (centres undefined), the growth was 107% (inactive).
For CN1CCN(CCCOC(=O)c2c3c(n4ccccc24)C(=O)c2ncccc2C3=O)CC1, the growth was 43.7% (inactive).
For O=C1/C(=C/c2ccc(Cl)cc2)COc2ccc(O)cc21, the growth was 85.1% (inactive).
For O=C1C(Cl)=C(N/N=c2/[nH][nH]/c(=N/NC3=C(Cl)C(=O)c4ccccc4C3=O)c3ccccc23)C(=O)c2ccccc21, the growth was 62.9% (inactive).
